From PubChem BioAssay
Values joined by “and” are separate entries in the source; they are usually repeats but may differ in a detail not shown here. Equal entries are not always repeated. For part of these data: Measured potencies and affinities stand elsewhere. The source holds several records for some structures; these can differ, active in one and inactive in another. Active and inactive are the calls of the source. Unless noted, how the calls were made is not given here.

Assays:
[1] = antimalarial activity against Dd2 strain (AID 2302;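 active means growth inhibition above 50% at the single 2 µM test dose, taken to imply half-maximal potency below 2 µM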;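 further: 0% = DMSO untreated growth and 100% = chloroquine plus artemisinin killed control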); details: P. falciparum Dd2 in RBCs, LDH growth readout, 72 h; at 2 µM; stronger effect = higher value
[2] = HepG2 cytotoxicity, primary screen, cytotoxicity control for P. falciparum antimalarial project, cell-based, ATP luminescence (AID 2303;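 active means inhibition above 50%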;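 further: 0% = DMSO wells and 100% = digitonin-killed cells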); details: HepG2 viability, 24-48 h, at 10 µM, stronger effect = higher value
[3] = target: L-lactate dehydrogenase (Plasmodium falciparum (isolate CDC / Honduras)) (UniProt Q27743); test: PfLDH activity inhibition – cell lysate, 3D7 strain, counter-screen for P. falciparum growth inhibition project (AID 2304);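 further: 0% = vehicle and 100% = reference inhibitor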; details: P. falciparum 3D7 crude extract, LDH APAD/NBT absorbance; at 2 µM; stronger effect = higher value
Sequence of L-lactate dehydrogenase (Plasmodium falciparum (isolate CDC / Honduras)) (Q27743 whole entry, looked up): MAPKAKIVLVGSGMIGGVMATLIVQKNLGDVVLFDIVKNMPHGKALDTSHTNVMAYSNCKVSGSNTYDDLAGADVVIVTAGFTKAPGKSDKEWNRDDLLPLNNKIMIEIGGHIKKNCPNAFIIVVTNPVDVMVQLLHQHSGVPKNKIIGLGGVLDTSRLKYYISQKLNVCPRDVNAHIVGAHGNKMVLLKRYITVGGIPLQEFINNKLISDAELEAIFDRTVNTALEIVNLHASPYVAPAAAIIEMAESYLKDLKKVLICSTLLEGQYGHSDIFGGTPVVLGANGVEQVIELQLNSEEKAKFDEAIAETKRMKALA

[4] = inhibition of 3D7 malaria parasite growth – strain 3D7 (AID 2306);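 further: 0% = DMSO wells and 100% = chloroquine plus artemisinin control wells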; details: P. falciparum 3D7 erythrocytic growth, LDH absorbance, 72 h; at 2 µM; stronger effect = higher value
[5] = target: Calcium-dependent protein kinase 1 (Plasmodium falciparum (isolate 3D7)) (UniProt P62344); test: PfCDPK1 kinase inhibitors, biochemical, TCAMS library (AID 1159585; cut-off not given, nearly all actives have IC50 up to about 0.98 µM;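 further: inhibitors leave more ATP so luminescence rises with inhibition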); details: recombinant PfCDPK1, Kinase-Glo ATP depletion luminescence
Sequence of Calcium-dependent protein kinase 1 (Plasmodium falciparum (isolate 3D7)) (P62344 whole entry, looked up): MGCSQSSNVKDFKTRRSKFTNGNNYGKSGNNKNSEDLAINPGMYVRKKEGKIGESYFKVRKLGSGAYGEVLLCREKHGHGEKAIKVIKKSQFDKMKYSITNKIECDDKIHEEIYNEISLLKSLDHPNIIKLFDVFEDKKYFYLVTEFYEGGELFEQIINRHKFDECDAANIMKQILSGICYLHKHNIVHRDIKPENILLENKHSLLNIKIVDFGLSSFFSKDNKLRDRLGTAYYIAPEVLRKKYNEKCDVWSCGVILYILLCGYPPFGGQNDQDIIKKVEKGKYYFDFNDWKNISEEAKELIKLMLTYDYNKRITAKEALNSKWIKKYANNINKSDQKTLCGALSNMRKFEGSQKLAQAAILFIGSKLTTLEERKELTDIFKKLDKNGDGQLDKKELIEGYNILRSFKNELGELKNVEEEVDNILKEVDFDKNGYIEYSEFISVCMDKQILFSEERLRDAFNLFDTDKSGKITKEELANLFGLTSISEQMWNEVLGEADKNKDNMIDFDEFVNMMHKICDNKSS

[6] = target: Plasmodium falciparum protein kinase 6 (PK6, PF3D7_1337100) (UniProt Q8IDW1); test: PfPK6 kinase inhibitors, biochemical, TCAMS library (AID 1159586); details: recombinant PfPK6, Kinase-Glo ATP depletion luminescence
Sequence of Plasmodium falciparum protein kinase 6 (PK6, PF3D7_1337100) (Q8IDW1 1-305): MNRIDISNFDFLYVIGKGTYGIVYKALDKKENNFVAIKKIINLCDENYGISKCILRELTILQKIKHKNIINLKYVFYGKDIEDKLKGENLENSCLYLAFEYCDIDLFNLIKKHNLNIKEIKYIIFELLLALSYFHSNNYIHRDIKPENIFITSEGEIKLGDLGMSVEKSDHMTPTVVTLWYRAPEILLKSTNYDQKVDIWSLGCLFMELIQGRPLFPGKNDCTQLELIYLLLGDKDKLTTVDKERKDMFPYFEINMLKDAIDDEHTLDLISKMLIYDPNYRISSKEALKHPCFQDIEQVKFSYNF

[7] = target: Protein kinase 7 (PK7), Plasmodium falciparum 3D7 (PF3D7_0213400) (UniProt Q7YTF7); test: inhibition of Plasmodium PK7 catalytic activity – biochemical, TCAMS antimalarial set, Kinase-Glo luminescence (AID 1159587); details: recombinant PfPK7, Kinase-Glo ATP depletion luminescence
Sequence of Protein kinase 7 (PK7), Plasmodium falciparum 3D7 (PF3D7_0213400) (Q7YTF7 1-343): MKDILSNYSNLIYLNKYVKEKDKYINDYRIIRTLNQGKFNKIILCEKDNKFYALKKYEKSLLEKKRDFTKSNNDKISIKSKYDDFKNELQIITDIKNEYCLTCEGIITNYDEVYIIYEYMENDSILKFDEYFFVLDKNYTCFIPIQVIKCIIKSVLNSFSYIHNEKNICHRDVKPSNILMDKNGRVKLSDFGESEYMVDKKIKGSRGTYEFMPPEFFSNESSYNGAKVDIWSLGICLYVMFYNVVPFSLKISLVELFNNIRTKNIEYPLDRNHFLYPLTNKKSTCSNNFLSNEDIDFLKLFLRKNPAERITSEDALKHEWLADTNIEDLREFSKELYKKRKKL

[8] = target: Calcium-dependent protein kinase 4 (Plasmodium falciparum (isolate 3D7)) (UniProt Q8IBS5); test: PfCDPK4 kinase inhibitors, biochemical, TCAMS library (AID 1159588; cut-off not given, nearly all actives have IC50 up to about 0.91 µM); details: recombinant PfCDPK4, Kinase-Glo ATP depletion luminescence
Sequence of Calcium-dependent protein kinase 4 (Plasmodium falciparum (isolate 3D7)) (Q8IBS5 whole entry, looked up): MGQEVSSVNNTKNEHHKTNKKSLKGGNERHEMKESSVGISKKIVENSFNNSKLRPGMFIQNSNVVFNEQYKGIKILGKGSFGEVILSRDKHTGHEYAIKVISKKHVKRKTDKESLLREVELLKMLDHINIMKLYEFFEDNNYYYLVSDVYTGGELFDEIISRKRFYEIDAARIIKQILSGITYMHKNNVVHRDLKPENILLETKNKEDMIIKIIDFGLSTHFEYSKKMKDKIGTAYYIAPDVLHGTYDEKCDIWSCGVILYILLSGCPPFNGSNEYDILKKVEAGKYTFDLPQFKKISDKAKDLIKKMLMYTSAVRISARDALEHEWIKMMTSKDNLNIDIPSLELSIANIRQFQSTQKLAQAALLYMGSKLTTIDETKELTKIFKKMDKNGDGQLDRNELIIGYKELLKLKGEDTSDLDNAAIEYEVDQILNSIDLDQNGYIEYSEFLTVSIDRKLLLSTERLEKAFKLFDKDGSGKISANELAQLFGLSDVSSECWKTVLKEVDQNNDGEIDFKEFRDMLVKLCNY

| SMILES | growth inhibition [1] | inhibition [2] | inhibition [3] | growth inhibition [4] | outcome [5] | outcome [6] | outcome [7] | outcome [8] |
| --- | --- | --- | --- | --- | --- | --- | --- | --- |
| CC(C)C1CCc2nc(N)nc(N)c2C1 (stereo not drawn) | -2% (inactive) | 70% (active) | -5% (inactive) | 95% (active) | inactive | inactive | inactive | inactive |
| CC(C)(C)CN1C(=O)C(c2ccccc2)(c2ccccc2)N=C1N | 94% (active) | 32% (inactive) | 1% (inactive) | 98% (active) | inactive | inactive | inactive | inactive |
| COc1ccc(NC(=O)N2CCN(CCCCCNC(=O)/C=C/c3ccc(C(F)(F)F)cc3)CC2)cc1Cl | -5% (inactive) | 25% (inactive) | -2% (inactive) | 94% (active) | inactive | inactive | inactive | inactive |
| CS(=O)(=O)c1ccc(CNCc2cccc(-c3cccc(-c4nc5ccc(F)cc5[nH]4)c3)c2)cc1 | 84% (active) | 11% (inactive) | -3% (inactive) | 102% (active) | inactive | inactive | inactive | inactive |
| CC(C)c1ccc(CN2CCCCC(NC(=O)c3cc(-c4ccccc4Cl)cs3)C2)cc1 (stereo not drawn) | 64% (active) | 8% (inactive) | 3% (inactive) | 100% (active) | inactive | inactive | inactive | inactive |
| Cc1noc(C)c1-c1ccc2c(Nc3ccccc3C(C)(C)C)c(C(=O)NCc3ccc(OC(C)C)cc3)cnc2c1 | 98% (active) | -3% (inactive) | 0% (inactive) | 100% (active) | inactive | inactive | inactive | inactive |
| CCC(CC(NCCCCNC(=O)c1ccc(NC(=O)c2ccc(Cl)cc2)cc1)c1ccccc1)c1ccccc1OC (stereo not drawn) | 76% (active) and 56% (active) | 23% (inactive) and 10% (inactive) | -1% (inactive) and 1% (inactive) | 100% (active) and 89% (active) | inactive | inactive | inactive | inactive |
| COc1cc(Cc2cnc(N)nc2N)cc(OCCCCc2nn[nH]n2)c1OC | 0% (inactive) | 7% (inactive) | 1% (inactive) | 97% (active) | inactive | inactive | inactive | inactive |
| CCCS(=O)(=O)N1CCC(CO)(Cc2ccccc2C(F)(F)F)CC1 | 57% (active) | -1% (inactive) | -2% (inactive) | 97% (active) | inactive | inactive | inactive | inactive |
| O=C1c2cc(I)ccc2SC1c1ccccc1 (stereo not drawn) | 98% (active) | -7% (inactive) | -2% (inactive) | 96% (active) | inactive | inactive | inactive | inactive |
| CCCCCN1CCCC1CNS(=O)(=O)c1ccc(C(=O)Nc2cccc(C(F)(F)F)c2)cc1 (stereo not drawn) | -1% (inactive) | 16% (inactive) | -4% (inactive) | 95% (active) | inactive | inactive | inactive | inactive |
| Cc1[nH]c(C)c(-c2ccc(Oc3ccc(OC(F)(F)F)cc3)cc2)c(=O)c1Br | 95% (active) and 97% (active) | -4% (inactive) and -1% (inactive) | 1% (inactive) and 2% (inactive) | 96% (active) | inactive | inactive | inactive | inactive |
| Cc1cccc2[nH]c(-c3cccc(-c4cccc(CNCCCN5CCCC5=O)c4)c3)nc12 | 76% (active) | 9% (inactive) | 2% (inactive) | 100% (active) | inactive | inactive | inactive | inactive |
| O=C1C(c2ccccc2)=C(Nc2cc(Cl)cc(Cl)c2)c2ccccc21 | 94% (active) | -4% (inactive) | -3% (inactive) | 96% (active) | inactive | inactive | inactive | inactive |
| CN1CCN(Cc2ccc(-c3cc4nccc(Nc5ccc(Oc6ccccc6)cc5)c4cc3Cl)o2)CC1 | 99% (active) | 3% (inactive) | -5% (inactive) | 100% (active) | inactive | inactive | inactive | inactive |
| Cc1nc2ccccc2c(=O)n1NCc1ccc(Cl)c(Cl)c1 | 92% (active) | 12% (inactive) | 0% (inactive) | 96% (active) | inactive | inactive | inactive | inactive |
| CC(=O)Nc1ccc(OCCN(Cc2ccccc2C(F)(F)F)c2ccc(C#N)c(C(F)(F)F)c2)cc1 | 81% (active) | 8% (inactive) | 0% (inactive) | 101% (active) | inactive | inactive | inactive | inactive |
| CCc1cc(I)c2c(c1)C(NCCCNc1cc(=O)c3ccccc3[nH]1)CCN2 (stereo not drawn) | 32% (inactive) | 19% (inactive) | -1% (inactive) | 89% (active) | inactive | inactive | inactive | inactive |

| SMILES | growth inhibition [1] | inhibition [2] | inhibition [3] | growth inhibition [4] | outcome [5] | outcome [6] | outcome [7] | outcome [8] |
| --- | --- | --- | --- | --- | --- | --- | --- | --- |
| CCNc1cc(C(=O)N[C@@H](Cc2ccccc2)[C@H](O)CNCCc2ccccc2)cc(N2CCCC2=O)c1 | 46% (inactive) | -4% (inactive) | 2% (inactive) | 92% (active) | inactive | inactive | inactive | inactive |
| COc1ccc2ncc(F)c(CCN3CCC(CNC(=O)C(=O)c4c[nH]c5ccccc45)CC3)c2n1 | 99% (active) | 48% (inactive) | -6% (inactive) | 103% (active) | inactive | inactive | inactive | inactive |
| O=C(NCC1CCN(Cc2ccc(F)cc2)C1)c1cc(-c2cccc(C(F)(F)F)c2)cs1 (stereo not drawn) | 18% (inactive) | 38% (inactive) | -2% (inactive) | 93% (active) | inactive | inactive | inactive | inactive |
| Oc1ccc(CCNc2nc(NCCCOc3ccccc3-c3ccc(F)cc3)nc(N3CCNCC3)n2)cc1 | 8% (inactive) | 30% (inactive) | -1% (inactive) | 85% (active) | inactive | inactive | inactive | inactive |
| CS(=O)(=O)c1ccc(CCNCc2ccc(-c3ccc(CN(C(=O)c4cccc(C#N)c4)C4CCN(Cc5ccccc5)CC4)cc3)nc2)cc1 | 56% (active) | 20% (inactive) | 1% (inactive) | 96% (active) | inactive | inactive | inactive | inactive |
| COc1cccc(-c2ccc3ccnc(N)c3c2)c1 | 93% (active) | 40% (inactive) | 0% (inactive) | 101% (active) | inactive | inactive | inactive | inactive |
| COc1cc(C(F)(F)F)c2cc(CNCCCNc3nc4ccccc4[nH]3)[nH]c2c1 | 0% (inactive) | 60% (active) | -6% (inactive) | 101% (active) | inactive | inactive | inactive | inactive |
| C=C[C@H]1CN(CCCCCCC)CC[C@H]1CCN(C)c1ccnc2ccc(OC)cc12 | 93% (active) | 22% (inactive) | -1% (inactive) | 97% (active) | inactive | inactive | inactive | inactive |
| CC(C)(C)OC(=O)N(Cc1cc(-n2nnnc2C(F)(F)F)ccc1O)[C@H]1CCCN(C(=O)OC(C)(C)C)[C@H]1c1ccccc1 | 66% (active) | 14% (inactive) | -5% (inactive) | 98% (active) | inactive | inactive | inactive | inactive |
| Cc1cccc2[nH]c(-c3ccc(-c4cccc(NC(=O)NCc5cccc(F)c5)c4)cc3)nc12 | 5% (inactive) | 27% (inactive) | 6% (inactive) | 94% (active) | inactive | inactive | inactive | inactive |
| Cc1cc(N[C@@H](Cc2ccccc2)C(=O)NCCc2ccccc2)nc(NCCc2ccc(F)cc2)n1 | 89% (active) | 9% (inactive) | 2% (inactive) | 99% (active) | inactive | inactive | inactive | inactive |
| Cc1cccc2[nH]c(-c3ccc(-c4cccc(CN5CCCC5CN)c4)s3)nc12 (stereo not drawn) | 45% (inactive) | 20% (inactive) | 5% (inactive) | 91% (active) | inactive | inactive | inactive | inactive |
| Cn1ccnc1S(=O)(=O)CCNCc1ccc(-c2ccc3ncnc(Nc4ccc(OCc5cccc(F)c5)c(Cl)c4)c3c2)o1 | 94% (active) | -2% (inactive) | -3% (inactive) | 101% (active) | inactive | inactive | inactive | inactive |
| Cc1cc(OCc2ccncc2)cc2c1C(=O)CC(C)(C)O2 | 0% (inactive) | -5% (inactive) | -5% (inactive) | 99% (active) | inactive | inactive | inactive | inactive |
| COc1ccc(NC(=O)NC2CCN(CCCOc3ccnc4cc(Cl)ccc34)C2)cc1OC (stereo not drawn) | 16% (inactive) | 6% (inactive) | 1% (inactive) | 90% (active) | inactive | inactive | inactive | inactive |
| CCCCN(Cc1cc(Cl)c(OC)c(OC)c1)c1ccc(C(O)(C(F)(F)F)C(F)(F)F)cc1 | 73% (active) | 3% (inactive) | 6% (inactive) | 98% (active) | inactive | inactive | inactive | inactive |
| Cn1ncc2c3c(CCN4CCC(NCc5cc6c(cn5)OCCO6)CC4)c(Cl)cnc3ccc21 | 34% (inactive) | 1% (inactive) | 0% (inactive) | 95% (active) | inactive | inactive | inactive | inactive |
| COc1ccc2ncc(F)c(C(O)CN3CCC(NCc4ccc5c(n4)NC(=O)CO5)CC3)c2c1 (stereo not drawn) | 51% (active) and 88% (active) | 6% (inactive) and 51% (active) | 3% (inactive) and -2% (inactive) | 99% (active) and 100% (active) | inactive | inactive | inactive | inactive |
